# High-throughput results as filed in PubChem.
# In the library only some 3.3% were active in any assay of this set; here they are far more common.
# UBC9 SUMO inh = SUMOylation inhibition; P63279; HTRF SUMOylation assay, SAE1/SAE2 + UBC9, in vitro; inhibition, % at 35 µM; hit rate 0.36% among 290,000; AID 2006; in the data active means inhibition above about 50%, passing the limit was not always enough
# Target sequence (P63279 whole entry, looked up): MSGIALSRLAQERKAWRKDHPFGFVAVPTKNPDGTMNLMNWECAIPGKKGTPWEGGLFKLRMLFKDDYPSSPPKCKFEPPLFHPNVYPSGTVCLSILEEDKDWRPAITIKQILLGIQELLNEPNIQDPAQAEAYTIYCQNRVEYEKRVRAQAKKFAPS
# UBC13 inh = blocks human UBC13 polyubiquitin chain formation; TR-FRET; inhibition, % at 20 µM; hit rate 0.47% among 330,000; in the data active means inhibition above about 45%, passing the limit was not always enough
# Target sequence (P61088 whole entry, looked up): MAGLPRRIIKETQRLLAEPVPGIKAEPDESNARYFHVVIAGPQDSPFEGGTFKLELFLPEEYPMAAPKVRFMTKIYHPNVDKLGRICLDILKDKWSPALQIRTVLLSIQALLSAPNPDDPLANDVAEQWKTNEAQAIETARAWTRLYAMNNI
# sPLA2-III inh = Blocks human group III sPLA2 activity | Q9NZ20 | QFRET BODIPY PC-A2 liposome hydrolysis, fluorescence | inhibition, % at 12.2 µM | hit rate 0.56% among 370,000 | AID 743126;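 active means inhibition above mean plus 3 SD of compounds lying within the high and low control bounds, cut at about 19% in these data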;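 further: 0% = median of test compound wells and 100% = no enzyme DMSO wells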
# NR3A LBD binder = modulators (binders) of human NR3A ligand-binding domain. NR3A LBD differential scanning fluorimetry, Tm shift; 0% = protein alone, 100% = glycine-bound protein. Tm shift relative to glycine control, % at 25 µM. hit rate 2.5% among 340,000;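 active means melting temperature shift of at least 10% of the positive control shift, at one fixed dose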
# Casp3 UBC13 ctr = caspase-3 inhibition (UBC13 counter-screen). hit rate 4% among 1,400. AID 488856. Recombinant caspase-3, Caspase-Glo 3/7 luminescence, 60 min. inhibition, % at 20 µM. shares compounds with UBC13 inh;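 active means mean inhibition across replicates above about 26%, limit read from the data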;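 further: plate controls were DMSO with caspase-3 for no effect and DMSO wells lacking enzyme for full effect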
# Target sequence (P42574 whole entry, looked up): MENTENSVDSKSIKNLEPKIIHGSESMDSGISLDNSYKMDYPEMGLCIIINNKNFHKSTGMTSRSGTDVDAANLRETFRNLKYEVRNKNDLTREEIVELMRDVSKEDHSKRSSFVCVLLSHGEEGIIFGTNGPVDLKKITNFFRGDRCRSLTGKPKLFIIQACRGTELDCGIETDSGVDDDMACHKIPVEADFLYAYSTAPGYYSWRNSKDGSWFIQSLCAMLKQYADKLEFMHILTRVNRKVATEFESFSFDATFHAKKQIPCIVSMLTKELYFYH
# UBC13 confirm = human UBC13 polyubiquitin inhibition, confirmed; shares compounds with UBC13 inh; UBC13 polyubiquitination, TR-FRET, biochemical; inhibition, % at 10 µM; hit rate 68% among 1,400; AID 488859; in the data active means inhibition above about 45%
# Starred values were filed as active, the others as inactive; nt = no result shown.
SMILES,UBC9 SUMO inh,UBC13 inh,sPLA2-III inh,NR3A LBD binder,Casp3 UBC13 ctr,UBC13 confirm
O=C(C1CCCN1S(=O)(=O)c1ccccc1[N+](=O)[O-])N1CCc2ccccc2C1 (stereo not given),nt,nt,2,nt,nt,nt
O=C(NC(=S)Nc1ccc(F)c(Cl)c1)C1CC1,7,-2,9,1,nt,nt
CN(CCO)c1ccc2c(c1)Oc1ccccc1CN(Cc1cn(Cc3ccccc3C(F)(F)F)nn1)S2(=O)=O,nt,nt,1,nt,nt,nt
NC(N)=N/N=C/c1ccc(OCc2ccccc2)cc1,-18,50*,14,-10,16,53*
COC(=O)[C@]12C[C@H](CC(=O)N3CCCC3)C(=O)N(Cc3ccccc3)C1=C[C@H](COCc1ccccc1)O[C@@H]2C,nt,nt,2,nt,nt,nt
CCc1cccc2c(C(=O)C(NC(C)CC)c3ccccc3)c[nH]c12 (stereo not given),-16,79*,-33,-2,1,101*
C[C@H]1[C@@H](NCc2cccs2)CC[C@@]23CCCN2C(=O)CCC[C@@H]13,nt,nt,-1,nt,nt,nt
COc1cccc2sc(N(CCCN(C)C)C(=O)c3ccc(S(=O)(=O)N4CCc5ccccc5C4)cc3)nc12,10,64*,-20,1,-4,99*
O=C1c2cccc3cccc(c23)C(=O)N1CC1CCN(CC(O)COCc2ccc3c(c2)OCO3)CC1 (stereo not given),-4,95*,-14,1,-5,103*
C#CCOCCOCCOCCNc1nc(N2CCN(C(=O)[C@H](CCC(=O)O)n3cc(C(N)CC(C)C)nn3)CC2)nc(N2CCN(C(=O)[C@H](Cc3cc4ccccc4[nH]3)n3cc(C(N)[C@H](C)CC)nn3)CC2)n1 (stereo not given in full),10,5,nt,-2,nt,nt
CCc1ccc2nc(N(CCCN(C)C)C(=O)c3ccc(C(=O)c4ccccc4)cc3)sc2c1,-7,74*,5,2,-4,108*
Cc1c(Br)c([N+](=O)[O-])nn1CCCC(=O)Nc1c(C)n(C)n(-c2ccccc2)c1=O,2,49*,0,0,3,42
CCOc1ccc2nc3cc(NCc4ccc(OC)cc4)ccc3c(N)c2c1,18,38,nt,3,nt,nt
COc1ccc2nc(C)cc(N/N=C/c3ccccc3)c2c1,nt,53*,nt,-4,6,49*
CN(C)CCCNC(=O)c1ccc(-c2cc(O)c3ncccc3c2)cc1,nt,112*,-9,-3,2,118*
CCOC(=O)N1CCc2c(sc(NC(=O)CN(CC)CC)c2C#N)C1,-3,78*,11,1,-2,95*
COC(=O)[C@]12C[C@H](CC(=O)NCc3ccc(C)o3)C(=O)N(Cc3ccc4c(c3)OCO4)C1=C[C@H](C(C)C)O[C@@H]2C1CC1,nt,nt,-5,nt,nt,nt
CC[C@@H](C)[C@@H]1CN([C@@H](CN2CCC[C@H]2CN2C(N)=NC[C@H]2CC(C)C)C(C)C)C(=N)N1CCc1ccc(Cl)c(Cl)c1,nt,73*,9,-5,3,86*
Cc1ccc(NC(=O)CSc2ncnc3ccccc23)cc1S(=O)(=O)N1CCOCC1,5,51*,-7,1,0,34
CCCCCc1ccc(NC(=O)OCCN2C(=O)CCC23CCC(c2ccccc2)CC3)cc1 (stereo not given),nt,nt,8,nt,nt,nt
COc1ccc2c(c1)CN1C(=O)N(CC(C)C)S(=O)(=O)CC21 (stereo not given),nt,nt,8,nt,nt,nt
CCCCCn1nnnc1C1(C)CCSCC(=O)N1Cc1ccco1 (stereo not given),nt,nt,8,nt,nt,nt
CNC(=O)c1c(NC(=O)c2cccc(N3C(=O)CCC3=O)c2)sc2c1CCC2,6,50*,-3,-1,0,11
COC(=O)[C@]12C[C@H](CC(=O)NCCC(C)C)C(=O)N(Cc3ccc(Cl)cc3Cl)C1=C[C@H](C(C)(C)C)O[C@@H]2C,nt,nt,3,nt,nt,nt
NCCCC[C@@H]1NC(=O)c2cc([N+](=O)[O-])cc(F)c2NCCCC[C@@H](C(N)=O)NC(=O)[C@H](CCC(N)=O)NC1=O,3,74*,7,2,1,56*
SMILES,UBC9 SUMO inh,UBC13 inh,sPLA2-III inh,NR3A LBD binder,Casp3 UBC13 ctr,UBC13 confirm
O=C(Nc1ccc(C2=NCCN2)cc1)c1ccc(C(=O)Nc2ccc(C3=NCCN3)cc2)c([N+](=O)[O-])c1,6,107*,-10,-7,2,123*
COc1cccc2oc3ccc(C#CC4(N)CCCCC4)cc3c(=O)c12,27,53*,1,-4,80*,40
O=C(Cn1nnc(-c2ccncc2)n1)Nc1ccc(F)cc1F,nt,nt,6,nt,nt,nt
O=C(N/N=C/c1ccco1)C1CC1c1ccccc1 (stereo not given),13,0,-11,-1,nt,nt
COc1ccc(-c2oc3ncnc(N)c3c2-c2ccccc2)cc1,18,81*,3,3,-2,81*
O=C(Nc1ccc(C(=O)O)cc1)Nc1ccc([N+](=O)[O-])cc1,12,-8,-2,1,nt,nt
Cc1cccc(CNC(=S)OCCN2CCCC23CCC(c2ccccc2)CC3)c1 (stereo not given),nt,nt,-9,nt,nt,nt
COc1ccc2[nH]c3c(c2c1)CCN[C@]31C(=O)N(c2ccccc2)c2ccccc21,nt,nt,-1,nt,nt,nt
O=C(Nc1cccnc1)c1ccc(N2CCOCC2)c([N+](=O)[O-])c1,3,-19,3,1,nt,nt
C#CCOCCOCCOCCNc1nc(N2CCN(C(=O)C([C@@H](C)O)n3cc([C@@H](N)CCCCN)nn3)CC2)nc(N2CCN(C(=O)[C@H](CCCN=C(N)N)n3cc(C(N)[C@@H](C)CC)nn3)CC2)n1 (stereo not given in full),nt,101*,nt,0,7,111*
O=C(Nc1ccc(Cc2ccc(NC(=O)Nc3cccnc3)cc2)cc1)Nc1cccnc1,nt,nt,0,nt,nt,nt
Cc1csc(N(C(=O)c2cccc(S(=O)(=O)N(C)C)c2)c2ccccc2)n1,14,-5,-9,12*,nt,nt
CCc1ccc(CCC(=O)Nc2ccc(Br)cc2)o1,-2,-4,-31,-5,nt,nt
CCN1CCN(Cc2ccc(NC(=O)c3ccc(C)c(NC(=O)c4cc(-c5ccc(Br)cc5)n[nH]4)c3)cc2C(F)(F)F)CC1,1,72*,-11,0,2,65*
COc1ccc(NC(=O)Nc2ccc3nccnc3c2)cc1,1,-6,-3,-1,nt,nt
C/C(Cl)=C\Cn1c(O)c(N=NC(N)=S)c2ccccc21,6,84*,7,-12,-4,102*
C=CCNC1CCC12CCC(c1ccccc1)CC2 (stereo not given),nt,nt,4,nt,nt,nt
